# The source made the active and inactive calls. The calls were made as follows: active = hit-call score of the fitted dose curve at least 0.9, where 1 is the maximum; inactive = score below 0.9.
# Assays:
# [1] = ATG_PBREM_CIS: Attagene CIS-FACTORIAL HepG2 Assay for human Phenobarbital-responsive Enhancer Module (PBREM) (AID 2282955); conditions: HepG2 PBREM cis-reporter, Attagene multiplexed transcription; actives raise or lower the signal
# In short: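 Cells were transfected with cis-element reporter units and treated for 24 h, after which RNA was extracted and reporter transcripts measured by RT-PCR and capillary electrophoresis.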
# [2] = target: Paired box protein Pax-6 (Homo sapiens) (UniProt P26367); assay: ATG_Pax6_CIS: Attagene CIS-FACTORIAL HepG2 Assay for human Paired Box 6 (PAX6) (AID 2282956); conditions: HepG2 CIS-FACTORIAL PAX6 reporter transcription, RNA readout; actives raise or lower the signal
# In short: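 Readout: reporter transcript fluorescence after RT-PCR and capillary electrophoresis. Cells: HepG2, transiently transfected with cis-regulated MRTUs. Exposure 24 h. Gain or loss of signal fitted bidirectionally relative to DMSO.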
# [3] = ATG_PXRE_CIS: Attagene CIS-FACTORIAL HepG2 Assay for human Pregnane X Receptor Element (PXRE) (AID 2282957); conditions: HepG2 Attagene CIS-FACTORIAL PXRE reporter, mRNA; actives raise or lower the signal
# In short: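 Read-out: fluorescence of reporter-specific RT-PCR products resolved by capillary electrophoresis, fitted bidirectionally relative to DMSO. Human HepG2 liver cells carried transfected cis-promoter reporter units and were exposed to chemicals for 24 h.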
# [4] = ATG_PPRE_CIS: Attagene CIS-FACTORIAL HepG2 Assay for human Peroxisome Proliferator-activated Response Element (PPRE) (AID 2282958); conditions: HepG2 PPRE cis-element reporter, Attagene transcription factor profiling; actives raise or lower the signal
# In short: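 In this cell-based multiplex, a PPRE cis element drives a reporter sequence in transiently transfected HepG2 cells. Following 24 h treatment, labeled cDNA amplicons are sized and quantified by capillary electrophoresis, with DMSO defining baseline.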
# [5] = ATG_RORE_CIS: Attagene CIS-FACTORIAL HepG2 Assay for human RAR-related Orphan Receptor Element (RORE) (AID 2282959); conditions: HepG2 Attagene cis-factorial RORE reporter, mRNA; actives raise or lower the signal
# In short: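 Endogenous factor activity at a cis response element is read as reporter transcript levels in HepG2 cells, 24 h post-dose. Transcripts are quantified by RT-PCR with capillary electrophoresis, and data fitted in both directions against DMSO.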
# [6] = ATG_Sox_CIS: Attagene CIS-FACTORIAL HepG2 Assay for human SRY-box transcription factor (SOX) (AID 2282960); conditions: HepG2 Attagene cis-factorial SOX reporter, mRNA; actives raise or lower the signal
# In short: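 Measures mRNA induction of a SOX1-associated reporter in HepG2 after 24 h dosing. Fluorescently labelled RT-PCR fragments are separated by capillary electrophoresis, and gain or loss relative to DMSO control is fitted.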
# [7] = target: Transcription factor Sp1 (Homo sapiens) (UniProt P08047); assay: ATG_Sp1_CIS: Attagene CIS-FACTORIAL HepG2 Assay for human Specificity Protein 1 (Sp1) (AID 2282961); conditions: HepG2 Sp1 cis-reporter transcription, actives raise or lower the signal
# In short: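 Cells: HepG2, transiently transfected with cis-regulated multiplexed reporters. Exposure: 24 h. Detection: reporter transcripts amplified, fluorescently labeled, restriction-digested and sized by capillary electrophoresis. Analysis: bidirectional fit relative to DMSO.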
# [8] = ATG_SREBP_CIS: Attagene CIS-FACTORIAL HepG2 Assay for human Sterol Regulatory Element Binding (SREBP) (AID 2282962); conditions: HepG2 Attagene cis-factorial SREBP reporter, mRNA; actives raise or lower the signal
# In short: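 Readout: fluorescent reporter-transcript peaks resolved by capillary electrophoresis after RT-PCR. Cells were human HepG2 carrying transfected cis-promoter reporter constructs, dosed for 24 h. Gain or loss of signal was fitted against DMSO controls.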
# [9] = target: Signal transducer and activator of transcription 3 (Homo sapiens) (UniProt P40763); assay: ATG_STAT3_CIS: Attagene CIS-FACTORIAL HepG2 Assay for human Signal Transducer and Activator of Transcription 3 (STAT3) (AID 2282963); conditions: HepG2, Attagene cis-factorial STAT3 reporter transcription; actives raise or lower the signal
# In short: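 Readout is reporter transcript quantified by RT-PCR and capillary electrophoresis, with 6-FAM primer extension and HpaI digestion. Total RNA is taken 24 h after dosing transiently transfected HepG2 carrying cis-regulated reporter units. Bidirectional fit against DMSO.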
# [10] = ATG_TA_CIS: Attagene CIS-FACTORIAL HepG2 Assay for human TA Basal Promoter (AID 2282964); conditions: HepG2 Attagene CIS-factorial TA basal promoter reporter; actives raise or lower the signal
# In short: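 HepG2 cells transiently transfected with multiplexed cis-promoter reporter units, dosed 24 h. Reporter mRNA measured by RT-PCR, 6-FAM labelling, HpaI digestion and capillary electrophoresis; bidirectional fit versus DMSO baseline, serving as background control.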
# Chain of Transcription factor Sp1 (Homo sapiens) (P08047 whole entry, looked up): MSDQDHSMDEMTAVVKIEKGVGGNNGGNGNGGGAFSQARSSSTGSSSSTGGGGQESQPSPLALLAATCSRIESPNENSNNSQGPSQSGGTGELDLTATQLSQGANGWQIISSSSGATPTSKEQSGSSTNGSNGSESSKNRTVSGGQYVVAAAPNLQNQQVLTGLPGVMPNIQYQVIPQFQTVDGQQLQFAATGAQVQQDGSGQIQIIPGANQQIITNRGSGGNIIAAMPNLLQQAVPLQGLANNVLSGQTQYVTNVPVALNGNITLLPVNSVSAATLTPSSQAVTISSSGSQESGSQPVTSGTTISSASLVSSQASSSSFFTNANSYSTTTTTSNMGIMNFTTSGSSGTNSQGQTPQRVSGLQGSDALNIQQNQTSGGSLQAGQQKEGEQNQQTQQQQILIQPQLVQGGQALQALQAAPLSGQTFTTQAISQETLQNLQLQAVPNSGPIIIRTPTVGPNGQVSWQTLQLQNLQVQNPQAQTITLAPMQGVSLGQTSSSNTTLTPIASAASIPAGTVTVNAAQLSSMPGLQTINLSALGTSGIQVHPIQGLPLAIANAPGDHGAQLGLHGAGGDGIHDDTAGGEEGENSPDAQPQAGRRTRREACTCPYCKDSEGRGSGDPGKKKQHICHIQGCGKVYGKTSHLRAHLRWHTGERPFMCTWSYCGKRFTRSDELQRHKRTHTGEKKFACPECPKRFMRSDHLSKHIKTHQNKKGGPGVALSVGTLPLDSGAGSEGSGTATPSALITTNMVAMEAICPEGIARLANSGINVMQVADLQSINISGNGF
# Chain of Paired box protein Pax-6 (Homo sapiens) (P26367 whole entry, looked up): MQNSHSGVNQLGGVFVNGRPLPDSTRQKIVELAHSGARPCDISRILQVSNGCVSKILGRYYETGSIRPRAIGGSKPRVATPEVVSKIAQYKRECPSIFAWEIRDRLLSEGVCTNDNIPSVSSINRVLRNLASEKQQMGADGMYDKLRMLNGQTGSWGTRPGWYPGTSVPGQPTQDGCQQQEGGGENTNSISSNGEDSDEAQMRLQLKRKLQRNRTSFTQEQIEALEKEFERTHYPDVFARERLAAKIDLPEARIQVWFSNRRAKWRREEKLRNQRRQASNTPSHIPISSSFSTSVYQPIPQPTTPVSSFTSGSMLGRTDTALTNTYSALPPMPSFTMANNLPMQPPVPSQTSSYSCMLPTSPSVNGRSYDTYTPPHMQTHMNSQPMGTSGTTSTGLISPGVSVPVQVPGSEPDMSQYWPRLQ
# Chain of Signal transducer and activator of transcription 3 (Homo sapiens) (P40763 whole entry, looked up): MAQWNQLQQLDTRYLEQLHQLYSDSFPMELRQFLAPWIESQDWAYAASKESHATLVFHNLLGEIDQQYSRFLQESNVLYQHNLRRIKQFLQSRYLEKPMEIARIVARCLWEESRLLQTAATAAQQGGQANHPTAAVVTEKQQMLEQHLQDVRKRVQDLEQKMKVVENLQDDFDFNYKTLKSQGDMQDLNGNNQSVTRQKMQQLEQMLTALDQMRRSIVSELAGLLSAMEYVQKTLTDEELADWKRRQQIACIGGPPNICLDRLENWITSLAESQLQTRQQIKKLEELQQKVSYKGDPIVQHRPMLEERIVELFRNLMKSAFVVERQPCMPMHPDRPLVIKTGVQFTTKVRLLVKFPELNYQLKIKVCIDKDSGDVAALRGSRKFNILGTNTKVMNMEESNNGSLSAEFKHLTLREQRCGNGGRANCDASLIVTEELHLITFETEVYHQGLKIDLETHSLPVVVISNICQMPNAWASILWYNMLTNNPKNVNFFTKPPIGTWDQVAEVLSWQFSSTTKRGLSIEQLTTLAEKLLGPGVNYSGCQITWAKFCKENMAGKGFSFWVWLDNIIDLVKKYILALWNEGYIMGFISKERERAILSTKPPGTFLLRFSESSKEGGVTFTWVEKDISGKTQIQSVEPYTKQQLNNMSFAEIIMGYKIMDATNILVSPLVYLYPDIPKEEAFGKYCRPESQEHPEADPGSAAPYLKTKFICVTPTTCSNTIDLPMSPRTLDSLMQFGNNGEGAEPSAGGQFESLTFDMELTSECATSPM
smiles,measurement,setting,value
CCOC(=O)C(C)OC(=O)c1cc(Oc2ccc(C(F)(F)F)cc2Cl)ccc1[N+](=O)[O-] (stereo not given),AC50,[1],19.1 µM (active)
same,outcome,[2],inactive
same,AC50,[3],7.84 µM (active)
same,AC50,[4],11.7 µM (active)
same,AC50,[5],50 µM (active)
same,outcome,[6],inactive
same,outcome,[7],inactive
same,AC50,[8],19.3 µM (active)
same,outcome,[9],inactive
same,outcome,[10],inactive
CCN(CC)C(=O)C(C)Oc1cccc2ccccc12 (stereo not given),AC50,[1],0.949 µM (active)
same,outcome,[2],inactive
same,AC50,[3],0.163 µM (active)
same,AC50,[4],50 µM (active)
same,AC50,[5],28 µM (active)
same,outcome,[6],inactive
same,outcome,[7],inactive
same,AC50,[8],28.8 µM (active)
same,outcome,[9],inactive
same,outcome,[10],inactive
N#Cc1c(Cl)cccc1Cl,outcome,[1],inactive
same,outcome,[2],inactive
same,AC50,[3],21.6 µM (active)
same,outcome,[4],inactive
same,outcome,[5],inactive
same,outcome,[6],inactive
same,outcome,[7],inactive
same,outcome,[8],inactive
same,outcome,[9],inactive
same,outcome,[10],inactive
CN=C=S,outcome,[1],inactive
same,outcome,[2],inactive
same,outcome,[3],inactive
same,AC50,[4],18.3 µM (active)
same,outcome,[5],inactive
same,outcome,[6],inactive
same,AC50,[7],13.3 µM (active)
same,AC50,[8],13.1 µM (active)
same,outcome,[9],inactive
same,outcome,[10],inactive
Clc1cccc(C(Cl)(Cl)Cl)n1,outcome,[2],inactive
same,AC50,[3],48.7 µM (active)
same,outcome,[5],inactive
same,outcome,[6],inactive
same,outcome,[7],inactive
same,outcome,[8],inactive
same,outcome,[9],inactive
same,outcome,[10],inactive
Cc1cc(C)nc(Nc2ccccc2)n1,AC50,[1],50 µM (active)
same,outcome,[2],inactive
same,outcome,[3],inactive
same,AC50,[4],16.7 µM (active)
same,outcome,[5],inactive
same,outcome,[6],inactive
same,outcome,[7],inactive
same,AC50,[8],23 µM (active)
same,outcome,[9],inactive
same,outcome,[10],inactive
CCC(C)n1c(=O)[nH]c(C)c(Br)c1=O (stereo not given),outcome,[1],inactive
same,outcome,[2],inactive
same,AC50,[3],50 µM (active)
same,outcome,[5],inactive
same,outcome,[6],inactive
same,outcome,[7],inactive
same,outcome,[8],inactive
same,outcome,[9],inactive
same,outcome,[10],inactive
Cn1c(-c2ccccc2)cc(-c2ccccc2)[n+]1C,outcome,[1],inactive
same,outcome,[2],inactive
same,outcome,[3],inactive
same,outcome,[5],inactive
same,outcome,[6],inactive
same,outcome,[7],inactive
same,outcome,[8],inactive
same,outcome,[9],inactive
same,outcome,[10],inactive
Cc1ccc(N=CN(C)C=Nc2ccc(C)cc2C)c(C)c1,outcome,[1],inactive
same,outcome,[2],inactive
same,outcome,[3],inactive
same,outcome,[5],inactive
same,outcome,[6],inactive
same,outcome,[7],inactive
same,outcome,[8],inactive
same,outcome,[9],inactive
same,outcome,[10],inactive
Cc1cnc(C2=NC(C)(C(C)C)C(=O)N2)c(C(=O)O)c1 (stereo not given),outcome,[2],inactive
same,AC50,[3],24.8 µM (active)
same,outcome,[4],inactive
same,outcome,[5],inactive
same,outcome,[6],inactive
same,outcome,[7],inactive
same,outcome,[8],inactive
same,outcome,[9],inactive
same,outcome,[10],inactive
COCC(C)N(C(=O)CCl)c1c(C)csc1C (stereo not given),outcome,[2],inactive
same,AC50,[3],1.06 µM (active)
same,outcome,[4],inactive
same,outcome,[5],inactive
same,outcome,[6],inactive
same,outcome,[7],inactive
same,AC50,[8],5.88 µM (active)
same,outcome,[9],inactive
same,outcome,[10],inactive
CCCN(CC)CC1COC2(CCC(C(C)(C)C)CC2)O1 (stereo not given),AC50,[1],16.1 µM (active)
same,AC50,[2],21.9 µM (active)
same,AC50,[3],13.5 µM (active)
same,AC50,[5],18.1 µM (active)
same,AC50,[6],35.5 µM (active)
same,outcome,[7],inactive
same,AC50,[8],24.5 µM (active)
same,AC50,[9],86.3 µM (active)
same,outcome,[10],inactive
N#CN=C1SCCN1Cc1ccc(Cl)nc1,outcome,[2],inactive
same,AC50,[3],50 µM (active)
same,outcome,[4],inactive
same,outcome,[5],inactive
same,outcome,[6],inactive
same,outcome,[7],inactive
same,outcome,[8],inactive
same,outcome,[9],inactive
same,outcome,[10],inactive
CCOP(=S)(OCC)Oc1nc(Cl)n(C(C)C)n1,outcome,[2],inactive
same,AC50,[3],0.655 µM (active)
same,outcome,[5],inactive
same,outcome,[6],inactive
same,outcome,[7],inactive
same,AC50,[8],5.98 µM (active)
same,outcome,[9],inactive
same,outcome,[10],inactive
CCNP(=S)(OC)O/C(C)=C/C(=O)OC(C)C (stereo not given),AC50,[1],14.7 µM (active)
same,outcome,[2],inactive
same,AC50,[3],2.6 µM (active)
same,outcome,[5],inactive
same,outcome,[6],inactive
same,outcome,[7],inactive
same,AC50,[8],16.3 µM (active)
same,outcome,[9],inactive
same,outcome,[10],inactive
CC(C)Oc1cccc(NC(=O)c2ccccc2C(F)(F)F)c1,outcome,[1],inactive
same,outcome,[2],inactive
same,AC50,[3],4.22 µM (active)
same,AC50,[4],21.3 µM (active)
same,AC50,[5],33.6 µM (active)
same,outcome,[6],inactive
same,outcome,[7],inactive
same,outcome,[8],inactive
same,outcome,[9],inactive
same,outcome,[10],inactive
N#Cc1c[nH]cc1-c1cccc2c1OC(F)(F)O2,outcome,[2],inactive
same,AC50,[3],11.6 µM (active)
same,AC50,[4],13.2 µM (active)
same,outcome,[5],inactive
same,AC50,[6],3.85 µM (active)
same,outcome,[7],inactive
same,outcome,[8],inactive
same,outcome,[9],inactive
same,outcome,[10],inactive
CCCCOCN(C(=O)CCl)c1c(CC)cccc1CC,AC50,[1],0.888 µM (active)
same,outcome,[2],inactive
same,AC50,[3],0.265 µM (active)
same,outcome,[4],inactive
same,outcome,[6],inactive
same,outcome,[7],inactive
same,outcome,[8],inactive
same,outcome,[9],inactive
same,outcome,[10],inactive
CC(C)Nc1nc(Cl)nc(NC(C)C)n1,outcome,[1],inactive
same,outcome,[2],inactive
same,AC50,[3],15.3 µM (active)
same,outcome,[4],inactive
same,outcome,[6],inactive
same,outcome,[7],inactive
same,outcome,[8],inactive
same,outcome,[9],inactive
same,outcome,[10],inactive

# Reference: PubChem BioAssay (EPA / NIEHS)
